Measured values from PubChem BioAssay AID1159580 (chemical genetic matrix, 2015).
Out of some 5,500 compounds screened, about 2,000 (36%) were called active. About 18% were inconclusive and are not listed. No stated cut-off is given here; in the data, active means normalized growth mostly below about 0.91 (no sharp cut-off); inconclusive means no clear call, values can overlap the other calls; inactive means mostly above about 0.92. The list shows a part of the results.

Test: chemical genetic growth profiling, strain panel (AID 1159580);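 further: tested at 20 µM; growth read once vehicle control cultures reached saturation at 30 °C; 1 = growth at the plate median or of vehicle wells; lower values mean less growth of the strain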
Conditions: S. cerevisiae deletion strains, growth OD

Measured: normalized growth

C/C=C(/C)C(=O)OC1CCC2(C)C3CCC4C5(O)CC(O)C6(O)C(CN7CC(C)CCC7C6(C)O)C5(O)CC42OC13O (stereo not drawn)
active: locus YBR021W, strain FUR4, hits give low values 0.747 | locus YER167W, strain BCK2, hits give low values 0.852
inactive: locus YAL021C, strain ccr4, hits give low values 0.955 | locus YAL026C, strain drs2, hits give low values 0.954 | locus YAL030W, strain snc1, hits give low values 1.01 | locus YBL061C, strain skt5, hits give low values 1.01 | locus YBR009C, strain hhf1, hits give low values 0.951 | locus YBR023C, strain chs3, hits give low values 0.992 | locus YBR171W, strain sec66, hits give low values 0.968 | locus YBR229C, strain ROT2, hits give low values 0.97 | locus YBR231C, strain swc5, hits give low values 0.991 | locus YBR279W, strain paf1, hits give low values 0.99 | locus YCL011C, strain gbp2, hits give low values 0.993 | locus YCL016C, strain dcc1, hits give low values 1.01 | locus YCL029C, strain bik1, hits give low values 0.979 | locus YCL069W, strain vba3, hits give low values 0.971 | locus YCR088W, strain abp1, hits give low values 0.993 | locus YDL005C, strain med2, hits give low values 1.01 | locus YDL035C, strain GPR1, hits give low values 0.922 | locus YDL040C, strain nat1, hits give low values 0.994 | locus YDL074C, strain BRE1, hits give low values 0.844 | locus YDL101C, strain DUN1, hits give low values 0.95 | locus YDL185W, strain tfp1, hits give low values 0.994 | locus YDL192W, strain arf1, hits give low values 0.96 | locus YDR001C, strain nth1, hits give low values 0.995 | locus YDR069C, strain doa4, hits give low values 1.01 | locus YDR101C, strain arx1, hits give low values 0.955 | locus YDR137W, strain rgp1, hits give low values 0.857 | locus YDR150W, strain NUM1, hits give low values 0.986 | locus YDR159W, strain sac3, hits give low values 0.974 | locus YDR162C, strain NBP2, hits give low values 0.942 | locus YDR195W, strain ref2 1.04 | locus YDR297W, strain sur2, hits give low values 0.982 | locus YDR318W, strain mcm21, hits give low values 0.964 | locus YDR334W, strain swr1, hits give low values 0.977 | locus YDR335W, strain msn5, hits give low values 0.999 | locus YDR388W, hits give low values 0.953 | locus YDR392W, strain spt3, hits give low values 0.95 | locus YDR502C, strain sam2, hits give low values 0.937 | locus YEL003W, strain gim4, hits give low values 0.993 | locus YEL037C, strain rad23, hits give low values 0.984 | locus YEL061C, strain CIN8 (second series), hits give low values 0.981 | locus YEL061C, strain CIN8, hits give low values 0.961 | locus YER015W, strain faa2, hits give low values 0.999 | locus YER016W, strain bim1, hits give low values 1.07 | locus YER110C, hits give low values 0.963 | locus YER111C, strain swi4, hits give low values 0.995 | locus YER155C, strain BEM2 (second series), hits give low values 0.969 | locus YER155C, strain BEM2, hits give low values 0.966 | locus YFR010W, strain ubp6, hits give low values 0.969 | locus YGL078C, strain dbp3, hits give low values 0.989 | locus YGL086W, strain mad1, hits give low values 0.953 | locus YGL167C, strain pmr1, hits give low values 0.996 | locus YGL173C, strain kem1, hits give low values 0.998 | locus YGL227W, strain vid30, hits give low values 1 | locus YGL240W, strain doc1, hits give low values 0.988 | locus YGL248W, strain PDE1, hits give low values 0.928 | locus YGL253W, strain hxk2, hits give low values 1 | locus YGR135W, strain pre9, hits give low values 0.928 | locus YGR252W, strain gcn5, hits give low values 0.789 | locus YHR013C, strain ard1, hits give low values 0.995 | locus YHR027C, strain rpn1, hits give low values 1 | locus YHR030C, strain SLT2, hits give low values 0.982 | locus YHR079C, strain IRE1 (second series), hits give low values 0.972 | locus YHR094C, strain hxt1, hits give low values 0.971 | locus YHR129C, strain ARP1, hits give low values 0.955 | locus YHR142W, strain chs7, hits give low values 0.974 | locus YHR200W, strain rpn10, hits give low values 0.973 | locus YIL066C, strain RNR3, hits give low values 0.885 | locus YIL073C, strain SPO22, hits give low values 0.924 | locus YIL125W, strain kgd1, hits give low values 0.976 | locus YIR030C, strain dcg1, hits give low values 0.978 | locus YJL092W, strain hpr5, hits give low values 1 | locus YJL095W, strain BCK1 (second series), hits give low values 1 | locus YJL095W, strain BCK1, hits give low values 0.891 | locus YJL115W, strain asf1, hits give low values 0.985 | locus YJL129C, strain trk1, hits give low values 1 | locus YJL134W, strain LCB3, hits give low values 0.983 | locus YJL154C, strain vps35, hits give low values 0.989 | locus YJL164C, strain tpk1, hits give low values 0.996 | locus YJL166W, strain qcr8, hits give low values 0.994 | locus YJL168C, strain set2, hits give low values 0.976 | locus YJL187C, strain SWE1 (second series), hits give low values 0.943
